The list is not random: actives were taken first. Their share in the collection is about 8%.
HT1080-NT tox – kills 2HG-producing HT-1080-NT fibrosarcoma cells. AID 686970. Potency, µM (doses to about 46.1 µM), for the others: at the highest dose activity, negative = less viability, hits mostly cytotoxic. HT-1080-NT fibrosarcoma viability, CellTiter-Glo ATP luminescence, 48 h. hit rate 1.6% among 360,000;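 further: NT is the 2HG producing partner of a matched IDH1 knockdown line; 0% = DMSO-treated cells and -100% = media-only wells without cells; nearly all actives have a fitted effect of over 55% in size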
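Luminescent CellTiter-Glo readout after 48 hours of compound exposure at 37 degrees C defined viability of HT-1080-NT cells. Activity was normalized to DMSO wells and cell-free media wells; concentration-response curves were fitted and assigned curve classes.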
KB-V1 MDR tox – kills drug-selected multidrug resistant KB-V1 cells; KB-V1 MDR cells viability, CellTiter-Glo, 72 h; Potency, µM (highest dose often 46.1 µM), most hits filed as cytotoxic; AID 1347076; hit rate 3.4% among 400,000; further: on the % scale 0 is the no-effect control and ±100 the full control effect; nearly all actives have a fitted effect of over 60% in size
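KB-V1 MDR subline cells in DMEM (phenol-red free, 10% FBS) exposed to compounds in qHTS concentration series for 72 h at 37 degrees C. Viability read by CellTiter-Glo luminescence; concentration-effect curves fitted after normalization and correction.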
SW480 rereplic – induces DNA re-replication in SW480 colon adenocarcinoma cells; SW480 DNA re-replication, Hoechst DNA content imaging, 48 h; Potency, µM (highest dose often 46.1 µM), for inactives: at the top dose re-replication activation, usual class: activators; hit rate 1.8% among 340,000; further: % of control where 0% means no effect; nearly all actives have a fitted effect of over 55% in size
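Readout is total intensity of Hoechst-stained nuclei, excited at 405 nm and collected at 500-530 nm. Compound treatment lasted 48 hr at 37 C in 5% CO2 before staining.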
HT1080 IDH1KD tx – toxicity to HT-1080 IDH1 knockdown cells (counter line). hit rate 2% among 360,000. Potency, µM (doses to about 46.1 µM), inactives show at the top dose activity, negative = toxicity, hits mostly cytotoxic. HT-1080 IDH1 knockdown viability, ATP luminescence, 48 h;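 further: 0% = DMSO wells and -100% = cell-free medium wells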
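Assay cells: HT-1080 with IDH1 knockdown, 750 per well, RPMI/5% FBS. Exposure: 48 h at 37 °C following 2 h pre-incubation. Read: CellTiter-Glo luminescence; fitted concentration-response, curve class assigned.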
MCF10A rereplic – induces DNA re-replication in MCF 10a normal breast cells; Potency, µM (highest dose often 46.1 µM), without a hit: at the highest dose activity, positive = re-replication, actives largely listed as activators; hit rate 2.9% among 350,000; MCF 10A DNA re-replication, Hoechst nuclear intensity, 48 h; further: % of control where 0% means no effect; nearly all actives have a fitted effect of over 50% in size
KB-3-1 tox – KB-3-1 parental cell cytotoxicity; KB-3-1 viability, CellTiter-Glo ATP luminescence, 72 h; Potency, µM (top dose mostly 46.1 µM), most hits filed as cytotoxic; AID 1347075; hit rate 1.4% among 400,000; further: on the % scale 0 is the no-effect control and ±100 the full control effect; nearly all actives have a fitted effect of over 60% in size
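Here the drug-naive KB-3-1 line serves as comparator for MDR sub-line selectivity; cells received compound titrations, 72 h at 37 °C, then CellTiter-Glo readout.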
* marks the source's active call; other numbers are inactive results; i = inactive; ? = inconclusive; . = no result shown. The call rests on the fitted dose curve; in most records, active means well fitted curve in the direction sought with a large enough effect; inconclusive means small, poorly fitted or top-dose-only effect, or another doubt; inactive means no such curve, though single readings can be large; an effect the other way counts as inactive or inconclusive. Potency means the concentration at half of the fitted maximal effect.

SMILES	HT1080-NT tox	KB-V1 MDR tox	SW480 rereplic	HT1080 IDH1KD tx	MCF10A rereplic	KB-3-1 tox
CCn1cc(C(=O)NCc2ccco2)c(=O)c2cc(S(=O)(=O)N3CC(C)CC(C)C3)ccc21 (stereo not drawn)	4.1µM*	?	2%	5.8µM*	1%	5.8µM*
COc1ccc(-c2ccnc3nc(N4CCOCC4)nn23)cc1	-4%	?	-6%	-1%	-1%	i
Cc1ccc(Nc2cc(C)nc3c(C)cccc23)cc1	?	8.2µM*	0%	?	7%	?
CC(C)Oc1ccc(C(=O)Nc2cc(S(=O)(=O)N3CCOCC3)ccc2N2CCOCC2)cc1	-18%	16µM*	?	?	?	?
Cc1ccc2nc(N3CCN(C(=O)c4ccccc4F)CC3)c(C#N)cc2c1	11%	i	26%	3%	12µM*	i
COC(=O)c1[nH]c2ccccc2c1NC(=O)CN1CCN(c2cccc(OC)c2)C(C)C1 (stereo not drawn)	-19%	?	8%	?	20%	18µM*
CCOC(=O)CC(NC(=O)CCc1c(C)nc2c(c(C)nn2-c2ccc(C)c(C)c2)c1C)c1ccc(C)cc1 (stereo not drawn)	.	i	.	.	.	i
COc1cccc(NC(=O)[C@H](NC(=O)[C@@H]2Cc3ccccc3CN2)c2ccccc2)c1	?	i	15%	-26%	0%	i
CCN(Cc1ccccc1)S(=O)(=O)c1cn(C)cn1	10%	?	-35%	6%	-2%	i
C=CCn1c(NCCc2ccccc2)nc2c1c(=O)n(C)c(=O)n2C	-15%	9.2µM*	0%	?	7%	?
Cc1noc(-c2ccc(N3CCC(C)CC3)c([N+](=O)[O-])c2)n1	.	i	.	.	.	i
CCOc1nc(NCCC2=CCCCC2)nc(N2CCOCC2)n1	1%	i	23µM*	-3%	21µM*	i
COc1ccc(/C=C/c2nc3ccccc3n2Cc2ccccc2OC)cc1	16µM*	?	?	16µM*	16µM*	?
COc1ccc(C(O)c2nc(-c3ccccc3C)cs2)cc1 (stereo not drawn)	-1%	i	.	15%	.	i
COc1ccc(N=C(C)C2C(=O)c3ccccc3C2=O)cc1	28%	i	.	18%	.	i
CCC1NC(=O)c2cc3ccccc3cc2-n2c1nc1cc(F)ccc1c2=O (stereo not drawn)	14%	?	.	3%	.	i
CCOc1ccccc1NC(=O)CSc1ccc2nnc(CCNS(=O)(=O)c3ccccc3)n2n1	.	i	.	.	.	i
CCOc1cc(C)c(-c2onc(C(F)(F)F)c2-c2csc(C)n2)c(O)c1	?	13µM*	8%	?	?	?
COCCCN1C(=O)c2[nH]nc(-c3ccccc3O)c2C1c1cccc(Cl)c1 (stereo not drawn)	26µM*	21µM*	16µM*	?	15µM*	8.2µM*
COC(=O)C1=CN(c2ccc(C(C)(C)C)cc2)C(N)=C(C#N)C1c1cccc([N+](=O)[O-])c1 (stereo not drawn)	1%	?	.	-4%	.	i
CN(C)c1ccc(/C=C/c2ccnc3c(O)cccc23)cc1	.	i	.	.	.	?
N#CCC1c2ccccc2CCN1C(=O)Nc1cccc(Cl)c1 (stereo not drawn)	-14%	16µM*	-7%	?	4%	i
CC[n+]1cccc(Br)c1	.	i	.	.	.	i
Cc1cccc(C)c1-n1c(C)cc(/C=N\Nc2ccc([N+](=O)[O-])cn2)c1C	-4%	i	?	-18%	5.2µM*	i
CCCCNC(=O)CSc1nc2ccc(N3CCOCC3)cc2c(=O)n1CCc1ccccc1	1%	0.58µM*	-3%	6%	5%	i
SMILES	HT1080-NT tox	KB-V1 MDR tox	SW480 rereplic	HT1080 IDH1KD tx	MCF10A rereplic	KB-3-1 tox
Cc1cccc(C)c1NC(=O)C(=O)NCC(c1ccc2c(c1)OCO2)N1CCOCC1 (stereo not drawn)	.	i	.	.	.	i
CN(Cc1cccnc1)C(=O)CNC(=O)COc1ccccc1	5%	i	0%	3%	1%	i
Cc1ccc(CNc2oc(COc3ccccc3Cl)nc2C#N)cc1	-8%	i	12µM*	-14%	4.1µM*	i
Cc1cc(C(=O)Nn2c(C3CCCCC3)nc3ccccc3c2=O)ccc1[N+](=O)[O-]	-4%	i	-3%	-2%	?	i
COc1ccc(CNC(=O)C2CCCCN2S(=O)(=O)c2ccc(F)cc2)cc1 (stereo not drawn)	.	i	.	.	.	i
CCN1CCN(c2oc(-c3ccc(COc4ccccc4C)o3)nc2C#N)CC1	.	i	.	.	.	21µM*
Nc1nc(CCl)nc(Nc2cccc3ccccc23)n1	0.52µM*	?	?	?	?	?
O=C(CCS(=O)(=O)c1ccccc1)Nc1ncc([N+](=O)[O-])s1	21µM*	?	7.3µM*	16µM*	4.6µM*	?
Cc1ccccc1-n1c(SCC(=O)N2CCC(C(=O)O)CC2)nnc1-c1ccncc1	12%	i	-7%	-3%	-2%	i
Nc1ccccc1SCC(=O)Nc1nc(-c2ccccc2)cs1	-8%	?	1%	?	?	4.1µM*
CCOC(=O)C1CCN(C(=O)CC2(CC(=O)O)CCCC2)CC1	12%	i	-12%	2%	2%	i
Cc1c(NC(=O)Nc2ccccc2C(F)(F)F)sc2nc3n(c(=O)c12)CCC(C)CC3 (stereo not drawn)	.	?	.	.	.	i
OC(CNCc1cccc(Cl)c1)c1ccccc1 (stereo not drawn)	-24%	?	?	-8%	18%	i
COc1cc(C2C(=O)N(C3CCCC3)CC(=O)N2Cc2ccco2)ccc1OC(C)C (stereo not drawn)	9%	3.7µM*	-3%	-1%	-4%	i
COc1cccc(NC(=O)Cn2nc(-c3ccncc3)ccc2=O)c1	.	i	.	.	.	i
CC1(C(=O)NCc2cccc3ccccc23)CCN1C(=O)Cc1ccc(-c2ccccc2)cc1 (stereo not drawn)	18µM*	i	.	?	.	i
N#Cc1ccc(C(=O)CSc2nnc(-c3ccc(C(F)(F)F)cn3)s2)cc1	12%	i	3.3µM*	10%	26%	i
CCOc1ccc(S(=O)(=O)NCCC(=O)N2CCN(c3ncccn3)CC2)cc1	3%	18µM*	-10%	-3%	-9%	i
CCCn1c(SCC(=O)Nc2nnc(C(C)C)s2)nc2c1c(=O)n(C)c(=O)n2C	19%	?	-11%	8%	3%	13µM*
CCOc1cc(C(=O)OCC(=O)Nc2ncc(Cl)c(C)c2Cl)ccc1OCC(=O)N1CCOCC1	10%	i	-9%	10%	5%	i

High-throughput results as filed in PubChem.
